# A selection: hits, their analogues and other compounds. The true share with any hit is near 27%.
# sEH inhibitor: soluble epoxide hydrolase inhibitors, primary screen, biochemical, human sEH. Bifunctional epoxide hydrolase 2 (Homo sapiens), P34913. inhibition, % at 2 µM. recombinant human sEH enzymatic activity assay. actives 0.34% (n = 91,000); in the data active = inhibition above about 80%
# CYP2C19 inh: blockers of cytochrome P450 2C19 activity – biochemical, luminescence, ADME assay, primary screen | actives 21% (n = 96,000) | P33261 | CYP2C19 Supersomes, luciferin-H EGE luminescence, 30 min | AID 778, 2007 | inhibition, % at 5 µM;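 active = CYP2C19 inhibition above a set limit at 5 µM in the primary screen, cut at about 50% in these data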;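 note: plate controls were negative control wells for no effect and 2.5 mM tranylcypromine positive control for full effect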
# CYP2C9 inh: blockers of cytochrome P450 2C9 activity – biochemical, luminescence, ADME assay, primary screen | CYP2C9 Supersomes, luciferin-H conversion | inhibition, % at 5 µM | actives 20% (n = 96,000) | AID 777, 2007;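 active = blocking of liver enzyme CYP2C9 beyond about 50% at 5 µM, limit read from the data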
# Target sequence (P11712 whole entry, looked up): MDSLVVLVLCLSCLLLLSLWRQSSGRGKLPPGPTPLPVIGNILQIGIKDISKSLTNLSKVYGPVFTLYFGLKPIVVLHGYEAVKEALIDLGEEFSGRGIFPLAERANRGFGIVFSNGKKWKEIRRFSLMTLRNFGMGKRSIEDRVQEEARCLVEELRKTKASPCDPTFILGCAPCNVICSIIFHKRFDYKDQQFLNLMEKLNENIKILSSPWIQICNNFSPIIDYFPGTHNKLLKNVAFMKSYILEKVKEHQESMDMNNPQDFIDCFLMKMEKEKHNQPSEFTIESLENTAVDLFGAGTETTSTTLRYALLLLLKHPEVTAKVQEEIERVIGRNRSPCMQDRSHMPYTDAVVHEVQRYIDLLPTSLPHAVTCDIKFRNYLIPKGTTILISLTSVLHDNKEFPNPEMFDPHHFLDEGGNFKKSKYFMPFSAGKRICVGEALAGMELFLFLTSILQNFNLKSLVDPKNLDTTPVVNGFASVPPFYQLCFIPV
# CYP2C9 activ: human CYP2C9 activators, primary screen, biochemical, luminescence; Cytochrome P450 2C9 (Homo sapiens), P11712; recombinant CYP2C9, luciferin-H conversion; active compounds read high; factor 1 = untreated enzyme, 0 = blocked; activation factor at 5 µM; actives 1.4% (n = 96,000); AID 1024, 2008;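 active = activation factor of 2 or more for CYP2C9 at a 5 µM dose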;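 note: 0 = sulfaphenazole-blocked wells and 1 = vehicle-only wells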
# CYP2C19 activ: human CYP2C19 activators, primary screen, biochemical, luminescence; Cytochrome P450 2C19 (Homo sapiens), P33261; activation factor at 5 µM; recombinant CYP2C19, luciferin-H EGE luminescence; active compounds read high; 0 = fully inhibited enzyme, 1 = untreated enzyme; 96,000 tested, under 10 active;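 active = activation factor of at least 2 at 5 µM in the primary screen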;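 note: 0 = wells with 2.5 mM tranylcypromine and 1 = vehicle-only wells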
# sEH act: soluble epoxide hydrolase activators, primary screen, biochemical, human sEH | Bifunctional epoxide hydrolase 2 (Homo sapiens), P34913 | purified human sEH enzymatic activity, activator screen | activation, % at 2 µM | actives 0.04% (n = 91,000) | AID 717, 2007; in the data active = activation above about 37%
# An asterisk follows results filed as active; . = not tested or not shown.
SMILES,sEH inhibitor,CYP2C19 inh,CYP2C9 inh,CYP2C9 activ,CYP2C19 activ,sEH act
C=CCC1(CN2CCCCCC2=O)C(=O)NC(=O)NC1=O,-0.2,0.5,-2.8,1,1,1.6
O=P(O)(O)C12CC3CC(CC(C3)C1)C2,10.7,44.6,62.3*,0.4,0.6,-8.6
Cc1nc2sccc2c(=O)n1-c1ccccc1Cl,-2.9,63.1*,10.3,0.9,0.4,3.6
CCCCN1C(=O)NC(=O)C2(Cc3c(nc4ccccn4c3=O)N3CCc4ccccc4C32)C1=O (stereo unspecified),0.6,24.7,28.4,0.7,0.8,-2.6
CC(C)NC(=O)Cn1cc(C(=O)c2ccccc2F)c2ccccc21,4.5,50.4*,25.2,0.7,0.5,-2.4
COC(=O)c1ccccc1OP1(=O)COc2ccccc2OC1,.,31.4,30.0,0.7,0.7,.
O=C(C1CC(c2ccc(F)cc2)=NO1)N1CCC2(CC1)OCCO2 (stereo unspecified),0.4,93.8*,-7.6,1.1,0.1,-1.1
N#Cc1ccccc1Cn1cc(C(=O)c2cccs2)c2ccccc21,9.9,54.4*,88.7*,0.1,0.5,-7.0
CCC(=NCc1cccnc1)c1c(O)n(C2CCCCC2)c(=O)[nH]c1=O,-6.6,98.0*,83.3*,0.2,0,4.4
S=C1CN=C(c2ccccc2)c2cc(Cl)ccc2N1,-13.2,.,.,.,.,16.5
CCC(C)(C)n1nnnc1C(c1cccs1)N1CC=C(c2ccc(F)cc2)CC1 (stereo unspecified),-3.0,56.3*,79.3*,0.2,0.4,1.6
COc1ccc(S(=O)(=O)NC(CC(=O)N2CCC3(CC2)OCCO3)C(C)C)cc1 (stereo unspecified),9.8,20.9,14.7,0.9,0.8,-11.8
COC(=NC1CCCC1)C(O)c1c[nH]c2ccccc12 (stereo unspecified),-14.2,.,.,.,.,15.0
CCOC(=O)c1c(N)n(Cc2ccc(OC)cc2)c2nc3ccccc3nc12,15.9,13.3,31.9,0.7,0.9,-15.3
O=C(CCc1nc(-c2ccccc2F)no1)N1CCC2(CC1)OCCO2,5.2,22.7,24.2,0.8,0.8,-1.8
c1ccc2[nH]c(CCNC3CCCCC3)nc2c1,9.6,41.1,12.7,0.9,0.6,-10.8
Fc1ccc2c(c1)nnn2C1CCN(Cc2ccccc2)CC1,-3.4,33.0,26.3,0.7,0.7,1.2
COc1ccc(C2SCC(=O)Nc3c2c(C)nn3C2CCOC(C)(C)C2)cc1OC (stereo unspecified),-10.4,3.8,21.1,0.8,1,10.8
O=C(C1CC(=O)N(C2CCCCCCC2)C1)N1CCC2(CC1)OCCO2 (stereo unspecified),3.1,17.3,4.4,1,0.8,-4.5
Cc1ccccc1OCCN=Cc1c(O)n(C)c(=O)n(C)c1=O,4.1,64.1*,26.7,0.7,0.4,-0.7
COc1ccccc1N1CCN(Cc2cccc(OC)c2O)CC1,8.5,51.5*,2.7,1,0.5,-9.9
CCC(C)NS(=O)(=O)c1ccc(OCC(=O)N2CCN(CC)CC2)cc1 (stereo unspecified),-0.6,.,.,.,.,6.5
N=c1c[n+](CC23CC4CC(CC(C4)C2)C3)[n-]o1,-0.8,-8.2,26.7,0.7,1.1,0.2
Fc1ccc2c(c1)nnn2C1CCN(Cc2nnnn2CCc2ccccc2)CC1,-13.1,78.4*,94.8*,0.1,0.2,11.8
c1ccc(CCn2nnnc2CN2CCC(n3nnc4ccccc43)CC2)cc1,.,68.8*,68.5*,0.3,0.3,.
CC1=CC(=O)C2=C(C)CC(O)C3C(C)C(=O)OC3C12 (stereo unspecified),0.7,-0.8,-14.7,1.1,1,-2.0

# High-throughput results as filed in PubChem.
